SRC3 TRFRET art = flags TR-FRET format artefacts in PPARgamma SRC-3 recruitment agonist screen; TR-FRET artefact counter-screen, PPARgamma/SRC-3 format; active compounds read high; TR-FRET ratio at 8 µM; 99,000 compounds, 0.39% hits; AID 1048
SRC2 TRFRET art = flags TR-FRET format artefacts in PPARgamma SRC-2 recruitment agonist screen. TR-FRET artefact counter-screen; active compounds read high. TR-FRET ratio at 8 µM. 200,000 compounds, 0.4% hits. AID 1049
PPARg SRC1 recr = promotes SRC-1 coactivator recruitment by human PPARgamma; activation, % at 8 µM; PPARgamma-SRC-1 coactivator recruitment biochemical assay; P37231; 200,000 compounds, 0.41% hits; AID 631; in the data active means activation above about 19%
Target sequence (P37231 whole entry, looked up): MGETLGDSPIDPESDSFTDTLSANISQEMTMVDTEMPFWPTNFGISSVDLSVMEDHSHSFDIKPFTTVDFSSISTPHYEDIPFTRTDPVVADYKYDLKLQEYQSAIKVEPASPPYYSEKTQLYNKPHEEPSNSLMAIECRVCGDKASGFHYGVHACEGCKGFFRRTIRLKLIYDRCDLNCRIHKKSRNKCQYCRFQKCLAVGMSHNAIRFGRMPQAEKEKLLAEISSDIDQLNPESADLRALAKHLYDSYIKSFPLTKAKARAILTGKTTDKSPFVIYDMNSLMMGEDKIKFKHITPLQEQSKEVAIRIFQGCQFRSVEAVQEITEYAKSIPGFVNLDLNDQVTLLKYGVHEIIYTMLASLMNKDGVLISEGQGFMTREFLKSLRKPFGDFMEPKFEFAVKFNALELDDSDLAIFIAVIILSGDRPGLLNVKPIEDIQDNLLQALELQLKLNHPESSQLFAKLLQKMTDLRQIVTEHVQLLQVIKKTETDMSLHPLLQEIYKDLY
SRC1 TRFRET art = TR-FRET artefact, counter-screen to PPARgamma/SRC-1 agonist assay | 99,000 compounds, 0.34% hits | AID 1051 | TR-FRET detection artefact counter-screen, emission ratio; active compounds read high | TR-FRET ratio at 8 µM; in the data active means TR-FRET ratio above about 2300
PPARg SRC-3 ag = agonists of human PPARgamma SRC-3 coactivator recruitment. activation, % at 8 µM. AID 731. P37231. 200,000 compounds, 0.26% hits. biochemical PPARgamma/SRC-3 coactivator recruitment assay; in the data active means activation above about 23%
PPARg SRC-2 ag = PPARgamma-driven SRC-2 recruitment agonism; PPARgamma LBD-SRC-2 recruitment, biochemical; activation, % at 8 µM; 200,000 compounds, 0.34% hits; AID 1032; in the data active means activation above about 22%
PPARg SRC2 conf = confirmation of agonists of SRC-2 recruitment by human PPARgamma; 790 compounds, 52% hits; biochemical SRC-2 recruitment by PPARgamma; activation, % at 8 µM; AID 1297; shares compounds with PPARg SRC-3 ag; in the data active means activation above about 22%
PPARg SRC1 ag = confirmation of agonists of SRC-1 recruitment by human PPARgamma; shares compounds with PPARg SRC-3 ag; PPARgamma–SRC-1 coactivator recruitment biochemical assay; activation, % at 8 µM; 790 compounds, 43% hits; AID 1300; in the data active means activation above about 20%
PPARg SRC3 ag = confirmation of agonists of SRC-3 recruitment by human PPARgamma | shares compounds with PPARg SRC-3 ag | 790 compounds, 29% hits | activation, % at 8 µM | biochemical PPARgamma-SRC-3 coactivator recruitment, agonist mode; in the data active means activation above about 24%
Numbers stand for hits; ! = not active in a repeat. Most compounds without a hit are left out; they make up all but 0.9% or so of the library. Unless noted, no stated cut-off is given here; in the data, active means TR-FRET ratio above about 2000; inactive means the rest.

Results for Cn1cccc1Cc1nnc(SCC(=O)N2CCOCC2)n1-c1ccc(F)cc1 ?
SRC2 TRFRET art: inactive; PPARg SRC1 recr: inactive; PPARg SRC-3 ag: inactive; PPARg SRC-2 ag: inactive

How did COCCNc1nc2ccccc2nc1NS(=O)(=O)c1ccc(C)cc1C do in these assays?
SRC2 TRFRET art: 2002; PPARg SRC1 recr: inactive; PPARg SRC-3 ag: inactive; PPARg SRC-2 ag: 23; PPARg SRC2 conf: 24; PPARg SRC1 ag: inactive; PPARg SRC3 ag: inactive

How did O=c1c2cnn(-c3ccccc3)c2nc(-c2cccs2)n1-c1ccc(Cl)cc1 do in these assays?
SRC2 TRFRET art: inactive; PPARg SRC1 recr: inactive; PPARg SRC-3 ag: inactive; PPARg SRC-2 ag: inactive

What do the screens show for `COc1ccc(NC(C)C(=O)N/N=C/c2ccccc2OCc2cccc(Br)c2)cc1` (stereo unspecified)?
SRC3 TRFRET art: inactive; SRC2 TRFRET art: inactive; PPARg SRC1 recr: 22.4; SRC1 TRFRET art: inactive; PPARg SRC-3 ag: 36.7; PPARg SRC-2 ag: inactive; PPARg SRC2 conf: inactive; PPARg SRC1 ag: 23.8; PPARg SRC3 ag: inactive

What do the screens show for `Cc1ccc(/C=N/N2CCN(c3ccc(Cl)cc3)CC2)o1`?
SRC2 TRFRET art: inactive; PPARg SRC1 recr: inactive; PPARg SRC-3 ag: inactive; PPARg SRC-2 ag: inactive

How did COC(=O)c1cc(Br)c(=O)n(-c2nccs2)c1 do in these assays?
SRC2 TRFRET art: 2990; PPARg SRC1 recr: 37; PPARg SRC-3 ag: 74; PPARg SRC-2 ag: 57; PPARg SRC2 conf: 22; PPARg SRC1 ag: inactive; PPARg SRC3 ag: inactive

Results for CC(Sc1ccc2ccccc2n1)C(=O)O (stereo unspecified) ?
SRC2 TRFRET art: 2286; PPARg SRC1 recr: 30!; PPARg SRC-3 ag: 37; PPARg SRC-2 ag: 23; PPARg SRC2 conf: 26; PPARg SRC1 ag: inactive; PPARg SRC3 ag: inactive

What do the screens show for `O=C(COC(=O)c1ccc(Cl)s1)c1ccc[nH]1`?
SRC3 TRFRET art: inactive; SRC2 TRFRET art: inactive; PPARg SRC1 recr: inactive; SRC1 TRFRET art: inactive; PPARg SRC-3 ag: inactive; PPARg SRC-2 ag: 22.4; PPARg SRC2 conf: inactive; PPARg SRC1 ag: inactive; PPARg SRC3 ag: inactive

How did CN(C)c1ccc(NC(=O)Nc2ccc3snnc3c2)cc1 do in these assays?
SRC2 TRFRET art: inactive; PPARg SRC1 recr: 22.7; PPARg SRC-3 ag: 36.3; PPARg SRC-2 ag: inactive; PPARg SRC2 conf: inactive; PPARg SRC1 ag: inactive; PPARg SRC3 ag: inactive

Results for O=C(O)CCC(=O)Nc1nc2nc(-c3ccccc3)cc(-c3ccccc3)n2n1 ?
SRC2 TRFRET art: inactive; PPARg SRC1 recr: inactive; PPARg SRC-3 ag: inactive; PPARg SRC-2 ag: inactive

Results for COC(=O)c1cc(Br)c(=O)n(-c2ccccn2)c1 ?
SRC2 TRFRET art: inactive; PPARg SRC1 recr: inactive; PPARg SRC-3 ag: inactive; PPARg SRC-2 ag: inactive

What do the screens show for `CC(=O)N1CC(=O)N(Cc2ccccc2)/C(=C/c2ccccc2)C1=O`?
SRC3 TRFRET art: inactive; SRC2 TRFRET art: inactive; PPARg SRC1 recr: inactive; SRC1 TRFRET art: inactive; PPARg SRC-3 ag: inactive; PPARg SRC-2 ag: inactive

How did Cc1cc(C)c(C#N)c(SCc2ccc(F)cc2)n1 do in these assays?
SRC3 TRFRET art: inactive; SRC2 TRFRET art: inactive; PPARg SRC1 recr: inactive; SRC1 TRFRET art: inactive; PPARg SRC-3 ag: inactive; PPARg SRC-2 ag: inactive

What do the screens show for `Fc1cccc(NC(=S)NNc2c3ccccc3nc3ccccc23)c1`?
SRC3 TRFRET art: 2517; SRC2 TRFRET art: 2526; PPARg SRC1 recr: 45.3; SRC1 TRFRET art: 3530; PPARg SRC-3 ag: inactive; PPARg SRC-2 ag: 53.0; PPARg SRC2 conf: inactive; PPARg SRC1 ag: inactive; PPARg SRC3 ag: inactive

How did Cc1ccc2cc(C#N)c(SCC(=O)NNC(=O)Cc3ccccc3)nc2c1 do in these assays?
SRC3 TRFRET art: inactive; SRC2 TRFRET art: inactive; PPARg SRC1 recr: inactive; SRC1 TRFRET art: inactive; PPARg SRC-3 ag: inactive; PPARg SRC-2 ag: inactive
